Out of some 5,500 compounds screened, about 2,000 (36%) were called active. About 18% were inconclusive and are not listed. No stated cut-off is given here; in the data, active means normalized growth mostly below about 0.91 (no sharp cut-off); inconclusive means no clear call, values can overlap the other calls; inactive means mostly above about 0.92. The list shows a part of the results.
Test: chemical genetic growth profiling, strain panel (AID 1159580);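 further: tested at 20 µM; growth read once vehicle control cultures reached saturation at 30 °C; 1 = growth at the plate median or of vehicle wells; lower values mean less growth of the strain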
Settings: growth OD

Measured: normalized growth

C[C@]12C=CC(=O)C=C1CCC1C2[C@@H](O)C[C@@]2(C)C1CC[C@]2(O)C(=O)CO (stereo not given in full)
inactive: S. cerevisiae deletion strains, locus YJR075W, strain HOC1, hits give low values 0.993 | S. cerevisiae deletion strains, locus YKL009W, strain mrt4, hits give low values 0.976 | S. cerevisiae deletion strains, locus YKL068W, hits give low values 0.991 | S. cerevisiae deletion strains, locus YKL085W, strain MDH1 (second series), hits give low values 0.98 | S. cerevisiae deletion strains, locus YKL085W, strain MDH1, hits give low values 0.98 | S. cerevisiae deletion strains, locus YKL160W, strain elf1, hits give low values 0.981 | S. cerevisiae deletion strains, locus YKL190W, strain CNB1, hits give low values 0.996 | S. cerevisiae deletion strains, locus YKR001C, strain vps1, hits give low values 0.991 | S. cerevisiae deletion strains, locus YKR026C, strain gcn3, hits give low values 0.997 | S. cerevisiae deletion strains, locus YKR091W, strain srl3, hits give low values 0.999 | S. cerevisiae deletion strains, locus YLL001W, strain dnm1, hits give low values 0.978 | S. cerevisiae deletion strains, locus YLL026W, hits give low values 0.995 | S. cerevisiae deletion strains, locus YLL041C, strain sdh2, hits give low values 0.989 | S. cerevisiae deletion strains, locus YLR027C, strain aat2, hits give low values 0.995 | S. cerevisiae deletion strains, locus YLR039C, strain RIC1, hits give low values 0.974 | S. cerevisiae deletion strains, locus YLR058C, strain SHM2, hits give low values 0.994 | S. cerevisiae deletion strains, locus YLR102C, strain apc9, hits give low values 0.98 | S. cerevisiae deletion strains, locus YLR113W, strain HOG1, hits give low values 1.01 | S. cerevisiae deletion strains, locus YLR221C, strain rsa3, hits give low values 1.01 | S. cerevisiae deletion strains, locus YLR258W, strain gsy2, hits give low values 0.991 | S. cerevisiae deletion strains, locus YLR262C, strain YPT6 (second series), hits give low values 0.992 | S. cerevisiae deletion strains, locus YLR262C, strain YPT6, hits give low values 0.991 | S. cerevisiae deletion strains, locus YLR268W, strain sec22, hits give low values 0.948 | S. cerevisiae deletion strains, locus YLR320W, strain mms22, hits give low values 0.97 | S. cerevisiae deletion strains, locus YLR330W, strain CHS5, hits give low values 0.99 | S. cerevisiae deletion strains, locus YLR342W, strain FKS1 (second series), hits give low values 0.979 | S. cerevisiae deletion strains, locus YLR342W, strain FKS1, hits give low values 0.997 | S. cerevisiae deletion strains, locus YLR357W, strain rsc2, hits give low values 0.989 | S. cerevisiae deletion strains, locus YLR370C, strain arc18, hits give low values 0.988 | S. cerevisiae deletion strains, locus YLR371W, strain rom2, hits give low values 0.964 | S. cerevisiae deletion strains, locus YLR384C, strain iki3, hits give low values 0.991 | S. cerevisiae deletion strains, locus YLR418C, strain cdc73, hits give low values 0.98 | S. cerevisiae deletion strains, locus YML016C, strain PPZ1, hits give low values 0.988 | S. cerevisiae deletion strains, locus YML032C, strain rad52, hits give low values 0.972 | S. cerevisiae deletion strains, locus YML120C, strain ndi1, hits give low values 0.984 | S. cerevisiae deletion strains, locus YML124C, strain tub3, hits give low values 0.989 | S. cerevisiae deletion strains, locus YMR058W, strain fet3, hits give low values 0.996 | S. cerevisiae deletion strains, locus YMR078C, strain ctf18, hits give low values 0.974 | S. cerevisiae deletion strains, locus YMR125W, strain sto1, hits give low values 0.99 | S. cerevisiae deletion strains, locus YMR129W, hits give low values 0.993 | S. cerevisiae deletion strains, locus YMR205C, strain PFK2, hits give low values 0.998 | S. cerevisiae deletion strains, locus YMR223W, strain ubp8, hits give low values 1 | S. cerevisiae deletion strains, locus YMR231W, strain pep5, hits give low values 0.991 | S. cerevisiae deletion strains, locus YMR307W, strain GAS1, hits give low values 0.893 | S. cerevisiae deletion strains, locus YNL067W, strain RPL9B, hits give low values 1 | S. cerevisiae deletion strains, locus YNL071W, strain lat1, hits give low values 1 | S. cerevisiae deletion strains, locus YNL128W, strain TEP1, hits give low values 0.983 | S. cerevisiae deletion strains, locus YNL183C, strain NPR1, hits give low values 0.973 | S. cerevisiae deletion strains, locus YNL209W, strain ssb2, hits give low values 0.998 | S. cerevisiae deletion strains, locus YNL233W, strain BNI4, hits give low values 0.996 | S. cerevisiae deletion strains, locus YNL248C, strain rpa49, hits give low values 0.993 | S. cerevisiae deletion strains, locus YNL250W, strain rad50, hits give low values 0.967 | S. cerevisiae deletion strains, locus YNL271C, strain bni1, hits give low values 0.982 | S. cerevisiae deletion strains, locus YNL298W, strain CLA4, hits give low values 0.98 | S. cerevisiae deletion strains, locus YNL307C, strain MCK1, hits give low values 0.979 | S. cerevisiae deletion strains, locus YNL322C, strain KRE1 (second series), hits give low values 1 | S. cerevisiae deletion strains, locus YNL322C, strain KRE1, hits give low values 0.993 | S. cerevisiae deletion strains, locus YNR049C, strain mso1, hits give low values 0.995 | S. cerevisiae deletion strains, locus YNR052C, strain pop2, hits give low values 0.988 | S. cerevisiae deletion strains, locus YOL006C, strain TOP1, hits give low values 1.04 | S. cerevisiae deletion strains, locus YOL012C, strain htz1 0.96 | S. cerevisiae deletion strains, locus YOL147C, strain pex11, hits give low values 0.983 | S. cerevisiae deletion strains, locus YOR001W, strain rrp6, hits give low values 0.975 | S. cerevisiae deletion strains, locus YOR061W, strain CKA2, hits give low values 0.986 | S. cerevisiae deletion strains, locus YOR069W, strain VPS5, hits give low values 0.99 | S. cerevisiae deletion strains, locus YOR070C, strain gyp1, hits give low values 1 | S. cerevisiae deletion strains, locus YOR080W, strain dia2, hits give low values 0.997 | S. cerevisiae deletion strains, locus YOR083W, strain WHI5, hits give low values 0.973 | S. cerevisiae deletion strains, locus YOR106W, strain vam3, hits give low values 0.977 | S. cerevisiae deletion strains, locus YOR136W, strain idh2, hits give low values 0.987 | S. cerevisiae deletion strains, locus YOR144C, strain elg1, hits give low values 0.987 | S. cerevisiae deletion strains, locus YOR184W, strain ser1, hits give low values 0.978 | S. cerevisiae deletion strains, locus YOR231W, strain MKK1, hits give low values 1.01 | S. cerevisiae deletion strains, locus YOR265W, strain rbl2, hits give low values 0.996 | S. cerevisiae deletion strains, locus YOR270C, strain vph1, hits give low values 0.989 | S. cerevisiae deletion strains, locus YOR290C, strain snf2, hits give low values 0.997 | S. cerevisiae deletion strains, locus YOR316C, strain cot1, hits give low values 0.983 | S. cerevisiae deletion strains, locus YPL051W, strain arl3, hits give low values 0.995 | S. cerevisiae deletion strains, locus YPL055C, strain LGE1, hits give low values 1.01 | S. cerevisiae deletion strains, locus YPL078C, strain atp4, hits give low values 0.974 | S. cerevisiae deletion strains, locus YPL106C, strain sse1, hits give low values 1.02 | S. cerevisiae deletion strains, locus YPL240C, strain hsp82, hits give low values 1 | S. cerevisiae deletion strains, locus YPL241C, strain CIN2, hits give low values 0.993 | S. cerevisiae deletion strains, locus YPL256C, strain CLN2, hits give low values 1.02 | S. cerevisiae deletion strains, locus YPR119W, strain clb2, hits give low values 0.979 | S. cerevisiae deletion strains, locus YPR141C, strain kar3, hits give low values 0.981 | S. cerevisiae deletion strains, locus YPR163C, strain tif3, hits give low values 0.98 | S. cerevisiae deletion strains, locus YPR167C, strain met16, hits give low values 0.982 | S. cerevisiae deletion strains, strain wtn01, hits give low values 0.983 | S. cerevisiae strains, strain wild type, hits give low values 0.991

Source: PubChem BioAssay AID1159580 (chemical genetic matrix, 2015)
